# “And” between values parts separate entries of the source, which are not always exact repeats. Identical values can stand only once. Compounds without any hit were thinned out: in the full panel of roughly 79,000, 15% have a hit. Values without a mark were called inactive. The source made the active and inactive calls. No stated cut-off is given here; in the data, active means growth inhibition above about 70%; inactive means the rest.
# Experiments:
# [1] = NCI Yeast Anticancer Drug Screen. Data for the rad52 strain (AID 147);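 further: 0% = growth of vehicle-treated control cultures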; details: S. cerevisiae rad52 mutant growth inhibition, active compounds read high
# Summary of the method: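 Screen used a yeast mutant impaired in DNA repair. After compound exposure, growth was measured. Values reflect inhibition compared with vehicle-treated cells.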
# [2] = NCI Yeast Anticancer Drug Screen. Data for the rad50EPP+ strain (AID 151);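 further: 0% = growth of vehicle-treated control cultures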; details: S. cerevisiae rad50 mutant strain, active compounds read high
# Summary of the method: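 Exposing the rad50EPP+ strain to each compound, growth was compared with vehicle-only cultures to give inhibition.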
# [3] = NCI Yeast Anticancer Drug Screen. Data for the mgt1 strain (AID 153); details: S. cerevisiae mgt1 mutant growth inhibition, active compounds read high
# Summary of the method: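 Genetically defined yeast (mgt1) treated with compound; inhibition of growth expressed against vehicle-treated controls.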
# [4] = NCI Yeast Anticancer Drug Screen. Data for the rad50 strain (AID 155);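 further: 0% = growth of vehicle-only cultures of the same strain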; details: S. cerevisiae rad50 strain growth inhibition, active compounds read high
# Summary of the method: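 Compounds were tested on a yeast strain with an engineered DNA damage repair alteration; the reported value is growth inhibition normalised to vehicle treatment.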
# [5] = NCI Yeast Anticancer Drug Screen. Data for the mec2-1 strain (AID 157); details: S. cerevisiae mec2-1 strain, active compounds read high
# Summary of the method: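 Readout is yeast growth inhibition, normalised to vehicle-treated controls, in the mec2-1 strain exposed to compound.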
# [6] = NCI Yeast Anticancer Drug Screen. Data for the rad14 strain (AID 159);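 further: 0% = growth of vehicle-treated control cultures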; details: S. cerevisiae rad14 strain growth inhibition, active compounds read high
# Summary of the method: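 Compound-treated yeast with a defined DNA-repair lesion; growth inhibition normalised to vehicle-treated cultures.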
# [7] = NCI Yeast Anticancer Drug Screen. Data for the sgs1 mgt1 strain (AID 161);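 further: 0% = growth of cultures given vehicle only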; details: S. cerevisiae sgs1 mgt1 strain, active compounds read high
# Summary of the method: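 Growth of a repair-deficient yeast mutant was monitored after compound treatment and expressed as inhibition relative to vehicle-treated cultures.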
# [8] = NCI Yeast Anticancer Drug Screen. Data for the CLN2oe strain (AID 163);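 further: 0% = growth of vehicle-only control cultures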; details: S. cerevisiae CLN2oe strain, active compounds read high
# Summary of the method: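 Values reflect how much compound exposure reduced yeast growth, referenced to vehicle-exposed cells. Assay organism is a strain with a defined genetic change affecting cell-cycle control.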
# [9] = NCI Yeast Anticancer Drug Screen. Data for the cln2 rad14 strain (AID 165);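 further: 0% = growth equal to vehicle treated cultures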; details: S. cerevisiae cln2 rad14 strain, active compounds read high
# Summary of the method: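 Relative to vehicle controls, growth inhibition of compound-treated cln2 rad14 yeast was recorded.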
# [10] = NCI Yeast Anticancer Drug Screen. Data for the bub3 strain (AID 167); details: S. cerevisiae bub3 mutant strain, active compounds read high
# Summary of the method: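 Growth of a checkpoint-deficient yeast mutant is measured after compound exposure. Values represent inhibition relative to vehicle.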
# [11] = NCI Yeast Anticancer Drug Screen. Data for the wt2 strain (AID 169);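 further: 0% = growth of vehicle-treated yeast cultures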; details: S. cerevisiae wt2 strain growth inhibition, active compounds read high
# Summary of the method: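 Values express reduction in yeast growth under compound treatment, referenced to vehicle-treated cells.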
# [12] = NCI Yeast Anticancer Drug Screen. Data for the mlh1 strain (AID 171);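 further: 0% = growth of vehicle-treated control cultures of the same strain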; details: S. cerevisiae mlh1 strain growth inhibition, active compounds read high
# Summary of the method: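 Steps: expose the defined-mutant yeast strain to compound; expose a parallel culture to vehicle; measure growth; express compound effect as inhibition relative to the vehicle culture.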
# [13] = NCI Yeast Anticancer Drug Screen. Data for the mlh1 rad18 strain (AID 175); details: S. cerevisiae mlh1 rad18 strain growth inhibition, active compounds read high
# Summary of the method: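 Test agents were incubated with a yeast strain of defined genotype (DNA damage repair defect). Inhibition of growth was derived by comparison with vehicle-exposed cultures.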
# [14] = NCI Yeast Anticancer Drug Screen. Data for the rad18 strain (AID 177); details: S. cerevisiae rad18 mutant growth inhibition, active compounds read high
# Summary of the method: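 A genetically defined yeast mutant impaired in DNA damage repair was treated with test compounds, then its growth was measured against cultures receiving vehicle alone.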
# [15] = NCI Yeast Anticancer Drug Screen. Data for the wt1 strain (AID 149);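 further: 0% = growth of vehicle-treated wt1 cultures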; details: S. cerevisiae wt1 strain (SPY 50644) growth inhibition, active compounds read high
# Summary of the method: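 Readout: yeast growth inhibition, normalised to vehicle controls, in the wt1 strain exposed to test compounds.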
# [16] = NCI Yeast Anticancer Drug Screen. Data for the sgs1 strain (AID 173);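 further: 0% = growth of vehicle-only control cultures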; details: S. cerevisiae sgs1 mutant, active compounds read high
# Summary of the method: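 Treat defined-mutant yeast with compound; measure growth; calculate inhibition relative to vehicle-treated cells.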
# [17] = at 5.0 µM (retest, dose inferred, filed as 0.5)
# [18] = at 50.0 µM (retest, dose inferred, filed as 5.0)
smiles,measurement,setting,value
O=S(=O)(O)/C(=C\c1ccccc1)c1ccccc1 (tested in a mixture with another compound),growth inhibition,[1]; at 1.2 µM,-3%
same,growth inhibition,[1]; at 3.7 µM,-2%
same,growth inhibition,[1]; at 11.0 µM,-6%
same,growth inhibition,[1]; at 33.0 µM,-5%
same,growth inhibition,[1]; at 100.0 µM,-8%
same,growth inhibition,[2]; at 1.2 µM,-3%
same,growth inhibition,[2]; at 3.7 µM,-2%
same,growth inhibition,[2]; at 11.0 µM,-3%
same,growth inhibition,[2]; at 33.0 µM,-3%
same,growth inhibition,[2]; at 100.0 µM,3%
same,growth inhibition,[3]; at 1.2 µM,0%
same,growth inhibition,[3]; at 3.7 µM,-1%
same,growth inhibition,[3]; at 11.0 µM,-1%
same,growth inhibition,[3]; at 33.0 µM,-2%
same,growth inhibition,[3]; at 100.0 µM,-2%
same,growth inhibition,[4]; at 1.2 µM,0%
same,growth inhibition,[4]; at 3.7 µM,-5%
same,growth inhibition,[4]; [17],15%
same,growth inhibition,[4]; at 11.0 µM,1%
same,growth inhibition,[4]; at 33.0 µM,-5%
same,growth inhibition,[4]; [18],15%
same,growth inhibition,[4]; at 50.0 µM,-10.3% and -8% and 14.8%
same,growth inhibition,[4]; at 100.0 µM,-4%
same,growth inhibition,[5]; at 1.2 µM,-3%
same,growth inhibition,[5]; at 3.7 µM,-2%
same,growth inhibition,[5]; [17],24%
same,growth inhibition,[5]; at 11.0 µM,-3%
same,growth inhibition,[5]; at 33.0 µM,-2%
same,growth inhibition,[5]; [18],24%
same,growth inhibition,[5]; at 50.0 µM,2.1% and -4.7% and -21.4%
same,growth inhibition,[5]; at 100.0 µM,10%
same,growth inhibition,[6]; at 1.2 µM,0%
same,growth inhibition,[6]; at 3.7 µM,0%
same,growth inhibition,[6]; at 11.0 µM,2%
same,growth inhibition,[6]; at 33.0 µM,-7%
same,growth inhibition,[6]; at 100.0 µM,3%
same,growth inhibition,[7]; [17],12%
same,growth inhibition,[7]; [18],3%
same,growth inhibition,[7]; at 50.0 µM,-28.2% and -11.8% and -14.2%
same,growth inhibition,[8]; at 1.2 µM,-3%
same,growth inhibition,[8]; at 3.7 µM,-1%
same,growth inhibition,[8]; at 11.0 µM,-5%
same,growth inhibition,[8]; at 33.0 µM,-7%
same,growth inhibition,[8]; at 100.0 µM,2%
same,growth inhibition,[9]; [17],55%
same,growth inhibition,[9]; [18],23%
same,growth inhibition,[9]; at 50.0 µM,28.4% and 15.9% and 9.35%
same,growth inhibition,[10]; at 1.2 µM,-11%
same,growth inhibition,[10]; at 3.7 µM,-6%
same,growth inhibition,[10]; [17],97% (active)
same,growth inhibition,[10]; at 11.0 µM,-30%
same,growth inhibition,[10]; at 33.0 µM,19%
same,growth inhibition,[10]; [18],95% (active)
same,growth inhibition,[10]; at 50.0 µM,-19.1% and -0.25% and 3.5%
same,growth inhibition,[10]; at 100.0 µM,1%
same,growth inhibition,[11]; at 1.2 µM,-2%
same,growth inhibition,[11]; at 3.7 µM,0%
same,growth inhibition,[11]; at 11.0 µM,-4%
same,growth inhibition,[11]; at 33.0 µM,-2%
same,growth inhibition,[11]; at 100.0 µM,-2%
same,growth inhibition,[12]; at 1.2 µM,0%
same,growth inhibition,[12]; at 3.7 µM,2%
same,growth inhibition,[12]; at 11.0 µM,1%
same,growth inhibition,[12]; at 33.0 µM,-22%
same,growth inhibition,[12]; at 100.0 µM,10%
same,growth inhibition,[13]; [17],39%
same,growth inhibition,[13]; [18],4%
same,growth inhibition,[13]; at 50.0 µM,8.8% and -6.15% and -15.1%
same,growth inhibition,[14]; at 1.2 µM,-2%
same,growth inhibition,[14]; at 3.7 µM,2%
same,growth inhibition,[14]; at 11.0 µM,5%
same,growth inhibition,[14]; at 33.0 µM,-5%
same,growth inhibition,[14]; at 100.0 µM,-11%
CC[C@@]1(O)C(=O)OCc2c1cc1n(c2=O)Cc2cc3c(NC(=O)CN)cccc3nc2-1,growth inhibition,[15]; at 1.2 µM,1%
same,growth inhibition,[15]; at 3.7 µM,-1%
same,growth inhibition,[15]; at 11.0 µM,-2%
same,growth inhibition,[15]; at 33.0 µM,-3%
same,growth inhibition,[15]; at 100.0 µM,0%
same,growth inhibition,[2]; at 1.2 µM,-4%
same,growth inhibition,[2]; at 3.7 µM,2%
same,growth inhibition,[2]; at 11.0 µM,6%
same,growth inhibition,[2]; at 33.0 µM,19%
same,growth inhibition,[2]; at 100.0 µM,49%
same,growth inhibition,[3]; at 1.2 µM,-3%
same,growth inhibition,[3]; at 3.7 µM,1%
same,growth inhibition,[3]; at 11.0 µM,0%
same,growth inhibition,[3]; at 33.0 µM,-1%
same,growth inhibition,[3]; at 100.0 µM,-3%
same,growth inhibition,[4]; at 1.2 µM,8%
same,growth inhibition,[4]; at 3.7 µM,21%
same,growth inhibition,[4]; [17],1%
same,growth inhibition,[4]; at 11.0 µM,54%
same,growth inhibition,[4]; at 33.0 µM,79% (active)
same,growth inhibition,[4]; [18],72% (active)
same,growth inhibition,[4]; at 50.0 µM,88.2% (active)
same,growth inhibition,[4]; at 100.0 µM,88% (active)
same,growth inhibition,[5]; at 1.2 µM,-3%
same,growth inhibition,[5]; at 3.7 µM,-4%
same,growth inhibition,[5]; [17],-9%
same,growth inhibition,[5]; at 11.0 µM,-3%
same,growth inhibition,[5]; at 33.0 µM,1%
same,growth inhibition,[5]; [18],-5%
same,growth inhibition,[5]; at 50.0 µM,-11.8%
same,growth inhibition,[5]; at 100.0 µM,19%
same,growth inhibition,[7]; [17],-11%
same,growth inhibition,[7]; [18],-3%
same,growth inhibition,[7]; at 50.0 µM,-1.65%
same,growth inhibition,[8]; at 1.2 µM,0%
same,growth inhibition,[8]; at 3.7 µM,-2%
same,growth inhibition,[8]; at 11.0 µM,-1%
same,growth inhibition,[8]; at 33.0 µM,-2%
same,growth inhibition,[8]; at 100.0 µM,0%
same,growth inhibition,[9]; [17],-35%
same,growth inhibition,[9]; [18],-26%
same,growth inhibition,[9]; at 50.0 µM,26.9%
same,growth inhibition,[10]; at 1.2 µM,-12%
same,growth inhibition,[10]; at 3.7 µM,-6%
same,growth inhibition,[10]; [17],-19%
same,growth inhibition,[10]; at 11.0 µM,8%
same,growth inhibition,[10]; at 33.0 µM,7%
same,growth inhibition,[10]; [18],-3%
same,growth inhibition,[10]; at 50.0 µM,8.3%
same,growth inhibition,[10]; at 100.0 µM,-6%
same,growth inhibition,[11]; at 1.2 µM,-1%
same,growth inhibition,[11]; at 3.7 µM,1%
same,growth inhibition,[11]; at 11.0 µM,0%
same,growth inhibition,[11]; at 33.0 µM,-1%
same,growth inhibition,[11]; at 100.0 µM,0%
same,growth inhibition,[16]; at 1.2 µM,-2%
same,growth inhibition,[16]; at 3.7 µM,-3%
same,growth inhibition,[16]; at 11.0 µM,-2%
same,growth inhibition,[16]; at 33.0 µM,-1%
same,growth inhibition,[16]; at 100.0 µM,7%
